# Test results taken from the OligoGym collection.
# Biological target: FAM111A
# Experiment: pooled miR-30 sensor sort-seq; sequence = guide strand
# Conditions: shRNA
# Note: reference of the scale not given here.
row,Sequence,sensor-assay potency score (higher = more potent)
1,TTTCCAATCATCATTCTCCAGA,-0.625
2,TTGTTCTCTCAACACACAGGTG,-0.868
3,TTTCCTTGTCTTTTAGCTCTTC,0.0612
4,TATCTCTTTTCTGACAGCCTGG,-0.766
5,TACTCTTTGATTCCTTCTGTGC,-0.506
6,TTACATTTTTCATTGACTGAGT,-0.373
7,TTTGAGATCATTTCTAATCAAG,-0.737
8,TATGTGGTTATCTTCCTTCTGC,-0.217
9,TCTTTTCTCAACCTCAACCTGA,-0.463
10,TTCTAATTCATCAACTGGCTGG,0.174
11,TTGAGAGCCATATATAAGCTAC,-0.708
12,TTCATATCTTGGTTTCTCCTGT,0.306

# Biological target: FAM113A
# Experiment: as above
# Conditions: shRNA
row,Sequence,sensor-assay potency score (higher = more potent)
1,TGGAAGTGGACCATGTCGCTTC,-0.111
2,TTGTTGTGTAGCAGCTGCTGGA,-0.714
3,TAGCTCTCCATTGAGCAGCGAC,-1.09
4,TAGCACTGTAGAAGTTCCCTTC,0.54
5,TTGAGCAGCGACCATATCTGGA,-0.708
6,TTCCAGAACATCCTCAAGGTAC,-0.46
7,TTCAACCACATCCCGCCGCAGG,-1.27
8,TCTCTCTGAGTGTCTGAGCCGC,-0.879
9,TTTCTGGAGCAAGAGCACCAGG,-1.16
10,TTGATGATCACCAGGTCCGGGG,-0.983
